VLA-4 agonist – allosterically activates the human VLA-4 integrin; AID 528; 24,000 tested, under 10 active; P13612; Jurkat cells, LDV-FITC binding, flow cytometry; activation, % at 10 µM (by protocol);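 active = fluorescent ligand binding to cells raised by more than 40% of the manganese-induced maximum; inconclusive = compound's own fluorescence above 85% of the ligand control signal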
Target sequence (P13612 whole entry, looked up): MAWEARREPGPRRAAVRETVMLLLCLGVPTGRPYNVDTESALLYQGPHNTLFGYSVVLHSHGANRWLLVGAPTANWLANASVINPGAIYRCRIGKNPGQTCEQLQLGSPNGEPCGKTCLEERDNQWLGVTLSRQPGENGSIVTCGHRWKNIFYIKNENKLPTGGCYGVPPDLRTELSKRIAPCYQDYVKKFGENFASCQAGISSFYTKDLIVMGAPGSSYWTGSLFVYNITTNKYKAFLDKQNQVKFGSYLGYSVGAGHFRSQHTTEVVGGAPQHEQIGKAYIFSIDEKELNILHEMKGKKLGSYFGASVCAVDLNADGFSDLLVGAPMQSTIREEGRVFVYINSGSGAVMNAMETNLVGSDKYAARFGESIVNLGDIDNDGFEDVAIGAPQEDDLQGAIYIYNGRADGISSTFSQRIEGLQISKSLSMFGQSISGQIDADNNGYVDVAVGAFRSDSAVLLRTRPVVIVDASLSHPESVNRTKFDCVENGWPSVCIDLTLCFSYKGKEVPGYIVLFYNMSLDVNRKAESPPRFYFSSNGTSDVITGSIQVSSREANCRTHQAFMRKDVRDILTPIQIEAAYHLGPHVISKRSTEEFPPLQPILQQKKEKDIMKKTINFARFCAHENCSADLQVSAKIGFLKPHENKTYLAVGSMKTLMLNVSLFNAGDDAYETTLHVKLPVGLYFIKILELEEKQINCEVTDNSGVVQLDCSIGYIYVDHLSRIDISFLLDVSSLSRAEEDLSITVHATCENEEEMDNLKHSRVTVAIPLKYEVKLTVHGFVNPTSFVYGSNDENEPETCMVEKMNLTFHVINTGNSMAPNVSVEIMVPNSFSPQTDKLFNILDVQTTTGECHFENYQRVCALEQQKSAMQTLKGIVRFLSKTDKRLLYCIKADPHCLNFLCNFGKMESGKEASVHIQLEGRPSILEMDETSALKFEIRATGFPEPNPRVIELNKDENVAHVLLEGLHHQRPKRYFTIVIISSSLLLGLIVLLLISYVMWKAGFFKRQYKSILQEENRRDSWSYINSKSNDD
Autofluor Jurkat – compound fluoresces in Jurkat cells, VLA-4 screen interference. compound autofluorescence, flow cytometry; stronger effect = higher value; 1 = vehicle-only cell background. fluorescence ratio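 (tested at 10 µM compound in the well)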. 24,000 tested, 0.61% active. AID 576;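 active = fluorescence ratio above 2.44, which is 1 plus 3 SD of all ratios; inconclusive = signal too bright to measure linearly, ratio around 10 or more; inactive = fluorescence ratio below 2.44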;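 also: green fluorescence of cells measured with 488 nm excitation and 530 nm emission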
26S disassembly – blocks ATP-dependent breakdown of the yeast 26S proteasome; AID 751; 24,000 tested, 0.2% active; anti-FLAG beads, GFP-proteasome disassembly, flow cytometry; inhibition of disassembly, % (test concentration not listed);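 active = inhibition of disassembly above about 33%, limit read from the data; inconclusive = likely self-fluorescent, control bead median signal at least 40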;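 also: higher percent means more bead fluorescence retained so stronger block of disassembly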
Prostate diff – promotes differentiation of LNCaP prostate cells | flow cytometry side scatter, 4 d | AID 795 | 24,000 tested, 0.56% active | side scatter shift, % at 10 µM;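 active = side scatter shift above 30%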;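 also: androgen-responsive LNCaP prostate cancer cells in charcoal-stripped serum medium; higher shift means more granular cells and more differentiation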
VLA-4 antagonist – inhibition of LDV-FITC ligand binding to human VLA-4 integrin; Jurkat cells, LDV-FITC binding with Mn2+, flow cytometry; 100% = Mn2+-driven binding gain fully reversed; P13612; inhibition, % at 10 µM (by protocol); AID 529; 24,000 tested, 0.2% active;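 active = inhibition above 50%; inconclusive = compound itself fluorescent, judged against control cell fluorescence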
Each line names hits and unclear results; the compound was inactive in the other large screens. A selection: hits, their analogues and other compounds. The true share with any hit is near 1.6%.

CCOC(=O)CSc1nc2ccccc2n1CC(=O)N1CCN(c2ccccc2)CC1	none
O=C1CC(c2ccccc2)Cc2nc(N3CCc4ccccc43)ncc21 (stereo unspecified)	26S disassembly 74
Cc1ccc(CCNC(=O)CN2C(=O)COc3ccccc32)cc1	VLA-4 antagonist 62.0
Cc1oc2cc3c(C(=O)OCCN(C)C)c(C)oc3cc2c1C(=O)OCCN(C)C	none
CCN(CC)CCNC(=O)c1cc2c(-c3ccc(Cl)cc3)nn(C)c2s1	VLA-4 agonist inconclusive, Prostate diff 40, VLA-4 antagonist inconclusive
O=C(Cn1c(=O)oc2cc(S(=O)(=O)N3CCCCCC3)ccc21)NC1CCCCCCC1	none
C=CCn1c(/N=C/c2ccc(N(C)C)cc2)nc2ccccc21	VLA-4 agonist inconclusive, Autofluor Jurkat 4.76, VLA-4 antagonist inconclusive
Cc1cc(N2C(=O)C(O)=C(C(=O)c3ccc(C)o3)C2c2cccs2)no1 (stereo unspecified)	none
COc1ccc(Cl)c(NC(=O)NCCN2CCN(c3ccccc3)CC2)c1	none
Cn1nc(-c2ccc(Cl)cc2)c2cc(C(=O)NCCCN3CCOCC3)sc21	Prostate diff 31
CN1CC=C2C(C#N)=C(N)C(C#N)(C#N)C(c3cccc(Cl)c3Cl)C2C1 (stereo unspecified)	VLA-4 agonist inconclusive, Autofluor Jurkat 2.73, VLA-4 antagonist inconclusive
CN(C)c1ccc(CNC2CC(C)(C)NC(C)(C)C2)cc1	Prostate diff 36
CCOC(=O)N1CCN(c2cc(NCCC(=O)O)c3c4c(onc24)-c2ccccc2C3=O)CC1	VLA-4 agonist inconclusive, Autofluor Jurkat 4.61, VLA-4 antagonist inconclusive
COC(=O)c1cc(NS(=O)(=O)c2ccc3c(c2)CCC(=O)N3)cc(C(=O)OC)c1	none
COc1ccc(OC)c(/C=c2\sc3nc(-c4cccs4)nn3c2=O)c1	VLA-4 agonist inconclusive, Autofluor Jurkat 4.12, VLA-4 antagonist inconclusive
COc1ccc(NC(=O)c2nc[nH]c2C(=O)Nc2ccccc2C)cc1	VLA-4 antagonist inconclusive
Cc1ccc(CNC(=O)CN2C(=O)COc3ccc(C)cc32)cc1	none
CCOC(=O)CSc1nc2ccccc2n1C(=O)OCC	VLA-4 agonist inconclusive, Autofluor Jurkat 2.8, VLA-4 antagonist inconclusive
Cc1ccccc1-c1nc(CN2CCC(C(=O)NCCCN3CC(C)CC(C)C3)CC2)c(C)o1 (stereo unspecified)	Prostate diff 75
CC1CCCC(NC(=O)CN(C)S(=O)(=O)c2cccc3cccnc23)C1C (stereo unspecified)	none
COc1ccc2c(c1)C(=O)N(c1ccccc1OC)C(=O)C2	VLA-4 agonist inconclusive, Autofluor Jurkat 6.29, VLA-4 antagonist inconclusive
CCOc1ccc(NC(=O)c2oc3ccccc3c2NC(=O)CC)cc1	VLA-4 agonist inconclusive, VLA-4 antagonist inconclusive
CCOC(=O)c1sc(NC(=O)CSc2nc3c(cc2C#N)CCC3)c(C#N)c1C	none
COC(=O)c1sc(N2C(=O)C(O)=C(C(=O)c3ccc(C)o3)C2c2ccc(F)cc2)nc1C (stereo unspecified)	VLA-4 agonist inconclusive, Autofluor Jurkat 3.77, VLA-4 antagonist inconclusive
CSc1ccc(C2C(C#N)=C(N)Oc3c2ccc(=O)c2c(C)oc(C)c32)cc1 (stereo unspecified)	VLA-4 agonist inconclusive, Autofluor Jurkat inconclusive, 26S disassembly inconclusive, Prostate diff 33.0, VLA-4 antagonist inconclusive
CCOc1ccccc1NC(=O)c1nc[nH]c1C(=O)Nc1ccccc1OCC	Prostate diff 64.0
CC(C)(C)C(=O)N=C1SC2CS(=O)(=O)CC2N1c1ccc2c(c1)OCO2 (stereo unspecified)	none
CCOc1ccccc1NC(=O)Cn1nnc(C(=O)Nc2ccccc2Cl)c1N	VLA-4 agonist inconclusive, VLA-4 antagonist inconclusive
CCOc1ccc(CCNC(=O)c2cc3sccc3n2C)cc1OCC	none
Cc1onc(-c2ccccc2)c1C(=O)NC(CC(=O)O)c1ccc(OC(C)C)cc1 (stereo unspecified)	VLA-4 antagonist 86.5
O=c1[nH]c(Nc2ccccc2)cc2ccccc12	VLA-4 agonist inconclusive, Autofluor Jurkat 2.86, VLA-4 antagonist inconclusive
O=C(Nc1ccc(-c2noc(-c3cccs3)n2)cc1)c1cccnc1	VLA-4 agonist inconclusive, VLA-4 antagonist inconclusive
COc1ccc(-c2nnc(Nc3nc4c(OC)cccc4s3)o2)c(OC)c1	VLA-4 antagonist 68
CC(C)N=c1cc2n(-c3ccc(Cl)cc3)c3ccccc3nc-2cc1Nc1ccc(Cl)cc1	VLA-4 agonist inconclusive, Autofluor Jurkat 3.9, VLA-4 antagonist inconclusive
COc1ccccc1NC(=O)c1nc[nH]c1C(=O)Nc1ccccc1OC	Prostate diff 35.0
NS(=O)(=O)c1cc2c(cc1Cl)NC=NS2(=O)=O	none
CN(CC(=O)NCc1ccc2c(c1)OCO2)S(=O)(=O)c1ccc(Br)s1	none
Oc1cc(NCc2cccnc2)ccc1-c1nc2ccccc2o1	VLA-4 agonist inconclusive, Autofluor Jurkat 2.97, VLA-4 antagonist inconclusive
N#Cc1cc2c(nc1SCC(=O)Nc1sc3c(c1C#N)CCC3)CCCCC2	26S disassembly 104.6
O=C(CN1CCN(Cc2ccccc2)C1=O)NCc1ccc(Cl)cc1	none
Cc1ccccc1-c1nc(CN2CCC(C(=O)NCCCN3CCOCC3)CC2)c(C)o1	none
O=C(CN1CCN(Cc2ccc(Cl)cc2)C1=O)NCCN1CCCC1	VLA-4 agonist inconclusive, 26S disassembly 49, VLA-4 antagonist inconclusive
COc1ccc(NC(=O)CSc2ccccn2)cc1OC	none
CN(CC(=O)NCc1cccs1)S(=O)(=O)c1cccc2nsnc12	none
CCOc1ccc(NC(=O)c2oc3ccccc3c2NC(=O)C(C)C)cc1	VLA-4 agonist inconclusive, Autofluor Jurkat 2.45, VLA-4 antagonist inconclusive
Cc1cc(C)n(Cc2ccc(F)cc2)c(=O)c1C#N	none
CCOCCCNC(=O)c1cc2c(-c3ccc(Cl)cc3)nn(C)c2s1	none
CC(=O)N1c2ccc(S(=O)(=O)CCC(=O)O)cc2CC1C (stereo unspecified)	VLA-4 antagonist 61.0
COC(=O)c1c(-c2cccs2)csc1NC(=O)CN1CCOCC1	none
O=C(CSc1nnc2scc(-c3ccccc3)n12)Nc1nsc(-c2ccccc2)n1	none

Screens (PubChem)
